Bioassay records: PubChem, National Center for Advancing Translational Sciences (NCATS)
The full list was thinned out, with hits kept by preference.
Pf Dd2 growth: blocks in vitro growth of P. falciparum Dd2; Potency, µM (series often up to 28.9 µM), actives largely listed as inhibitors; P. falciparum Dd2 growth, SYBR Green, 72 h; actives 4.3% (n = 120,000); active means well fitted inhibition curve with a large enough effect; further: nearly all actives have a fitted effect of over 65% in size
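Readout: SYBR Green fluorescence, 485 nm excitation, 535 nm emission, after ~16 h lysis at 37C. Before that, Dd2-infected red cells (2.5% hematocrit) grew 72 h with compound, 29 uM top final concentration.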
Numbers stand for hits; – = inactive; [ ] = dose if it differs, or a comment.

SMILES | Pf Dd2 growth
COc1ccccc1CN1C(=O)C2(CCOCC2)CC1c1nnnn1C(C)(C)C (stereo not drawn) | –
O=C(NC1CCCCCC1)C1CCN(C(=O)c2ncn3c2COC(c2ccccc2)C3)CC1 (stereo not drawn) | –
CCCCOc1ccc(CNC(=O)c2ccc(-c3nc(CN4CCc5ccccc54)c(C)o3)cc2)cc1 | –
O=c1oc2c(CN3CCOCC3)c(O)ccc2cc1-c1ccc(Cl)cc1 | 7.1µM
CO[C@H]1C(=O)N(C(C)C)[C@H]1C1CCN(C(=O)c2ccsc2)CC1 | –
COc1ccc(Nc2nc(-c3ccccc3)c3cc(Br)ccc3n2)cc1 | –
Cc1cc(C(=O)NC2CCCc3c2[nH]c2c(Cl)cccc32)c2c(C)noc2n1 (stereo not drawn) | –
Cc1cc(S(=O)(=O)N2CCC(N(C(=O)C3CC3)C3CCOCC3)CC2)ccc1Cl | –
O=C(CSc1nc(=O)[nH]c2c1CCCC2)NCc1ccccc1Cl | –
COc1ccc(N2CCN(C(c3ccc(F)cc3)c3sc4nc(-c5ccco5)nn4c3O)CC2)cc1 (stereo not drawn) | –
Cc1c(Cl)cccc1NC(=O)c1oc2ccc(S(=O)(=O)N3CCC4(CC3)OCCO4)cc2c1C | 13µM
O=C(NCc1ccncc1)C1CN(Cc2cccc(Br)c2)CC12CCOCC2 (stereo not drawn) | 3.55µM
CC(=O)Nc1ccc(NC(=O)c2ccc3c(c2)CCN3S(=O)(=O)c2ccc(Cl)cc2)cc1 | –
COc1ccccc1CNC[C@H]1O[C@@H]2C[C@@H](CC(=O)NCc3nccn3C)O[C@@H]2[C@@H]1O | –
O=C1CCCCC(C(=O)NCCCN2CCc3ccccc3C2)N1 (stereo not drawn) | –
CCN1CCN(c2cc(C)c3cc(NC(=O)c4cccc(Cl)c4)ccc3n2)CC1 | 1.58µM
CC(C)(C)CC(=O)N[C@H]1C[C@@H](Cc2cc(COc3ccccc3)on2)C1(C)C | –
CCn1c(=O)n(CC)c2cc(N3CCCCC3)c(NC(=O)Nc3ccccc3C(F)(F)F)cc21 | 10µM
CCN1CCN(c2cc(C)c3cc(NC(=O)c4cc(OC)cc(OC)c4)ccc3n2)CC1 | 0.398µM
Cc1cc(C)c(Cn2c3ccccc3c3cnn(CC(=O)NCc4ccc(Cl)cc4)c(=O)c32)c(C)c1 | 7.9µM
O=C1NCCN1C1CCN(Cc2ccccc2)CC1 | –
Cc1ccc(S(=O)(=O)c2cn(CC(=O)Nc3cccc(Cl)c3)c3ccccc3c2=O)cc1 | –
Cc1ccc(Nc2ccnc(N3CC4CCC(C3)N4CC(F)(F)F)n2)cc1 | 10µM
CN(C)C(=O)c1ccc(-c2nnc3ccc(NC(=O)C4CCC4)cn23)cc1 | 4µM
O=C(c1ccco1)N1CCC2(CC1)CC(N(Cc1ccc(F)cc1)C1CC1)CCO2 (stereo not drawn) | 2.8µM
SMILES | Pf Dd2 growth
COCCN1C(=O)c2ccccc2C(C(=O)Nc2cccc(C)n2)C12CCCCC2 (stereo not drawn) | –
c1ccc(CN2CCNc3cnc(-c4ccc(N5CCOCC5)cc4)cc3C2)cc1 | –
O=C(C1CCOCC1)N1CCC(Oc2nccnc2N2CCOCC2)C1 (stereo not drawn) | –
CN1CCN(C(c2cccc(Br)c2)c2sc3nc(-c4ccco4)nn3c2O)CC1 (stereo not drawn) | –
O=C(CCS(=O)(=O)c1cccc2nsnc12)Nc1ccc(F)cc1 | –
CC(C)CC(=O)N1CCC2(CC1)CC(N(C(=O)c1ccccc1)C1CC1)CCO2 (stereo not drawn) | –
Cc1ccc(NC(=O)c2cc(S(=O)(=O)NCCc3ccc(Cl)cc3)ccc2F)cc1 | –
COc1ccc(CCc2nc3nccc(-c4ccncc4)n3n2)cc1OC | –
Cc1noc(-c2cccc(OC3CN(C(=O)c4cc(F)ccc4F)C3)c2)n1 | –[5.79 µM]
COc1ccc(C(=O)N[C@@H]2CCC[C@@H]2C(=O)NCC(C)C)cn1 | –
Cc1noc([C@@H]2CC(F)(F)CN2C(=O)c2occc2C)n1 | –
Cc1cc(C)c(NC(=O)CSc2ccc(-c3sc(-c4ccccc4)nc3C)nn2)c(C)c1 | –
COc1ccc([C@H]2C[C@@H](O)[C@@H](O)[C@@H]2NC(=O)C2CCC2)cc1 | –
COc1ccc(CC(=O)N2CCC(N3CC4CC(C3)[C@H]3CCCC(=O)N3C4)CC2)cc1 (stereo partly drawn) | –
CC(=O)NC[C@@H]1C=C(C)[C@H](Cc2nc3ccccc3[nH]2)C[C@H]1C(C)C | –
COc1ccc(CNC(=O)C2CCc3nc(N4CCN(C(C)=O)CC4)sc3C2)cc1 (stereo not drawn) | –
O=C(c1nc(-c2cccnc2)c2cnccn12)N1CCOCC1 | –
Cc1cc2ncc(C(=O)N3CCCn4nc(CCC(=O)O)cc4C3)c(=O)n2[nH]1 | –
CN(Cc1cccnc1)C(=O)c1ccc(N2CC3CC(C2)[C@H]2CCCC(=O)N2C3)nc1 (stereo partly drawn) | –
CCOc1ccc(-c2nc(CSCC(=O)NCc3ccc(C)cc3)c(C)o2)cc1 | –
COc1ccc(CN2CCc3nc(C(=O)NCc4cccc(F)c4)oc3CC2)cc1 | –
COCCN1Cc2nc(-c3ccsc3)ccc2OCC1=O | –
CC(=O)N[C@@H]1CN(C(=O)c2ccco2)C[C@H]1CO | –
Cc1coc2c(C)c3oc(=O)c(CC(=O)NCc4ccccc4)c(C)c3cc12 | –
COc1cccc(NC(=O)C2CCCN(c3ncnc4onc(C)c34)C2)c1 (stereo not drawn) | –
SMILES | Pf Dd2 growth
CC(C)c1ccc(NC(=O)C(Cc2ccccc2)NS(=O)(=O)c2ccc3c(c2)oc(=O)n3C)cc1 (stereo not drawn) | –
CCc1nc(C)sc1-c1nc2c([nH]1)CC(C)(C)CNC2=O | –
Cc1ccc(-n2nc3c(N4CCC(C(=O)N(C)Cc5ccccc5)CC4)nnc(C)c3c2C)cc1 | –
CC(=O)c1ccc(NC(=O)NC[C@H]2C[C@@H]3CCN2C[C@@H]3CN2CCCCC2)cc1 | –
CC(C)c1ccc(CC(=O)N2CCCc3ncc(C(=O)Nc4ccn(C)n4)cc32)cc1 | –
CSc1ccc(-c2ccc3c(c2)C(=O)N2CCN(C(=O)CCC(=O)O)C[C@@H]2C(=O)N3)cc1 | –
O=C(c1ccccn1)N1CCC2(CC1)CC(N(Cc1ccccc1)C1CC1)CCO2 (stereo not drawn) | –
CCc1nc(-c2c3n(c(=O)n(CC(=O)Nc4cccc(OC)c4)c2=O)CCCC3)no1 | –
COc1ccc(Nc2c(-c3ccc(N4CCOCC4)cc3)nc3ncccn23)cc1OC | –
O=C(Nc1sc2c(c1C(=O)N1CCCCC1)CCCC2)c1ccccc1Cl | –
Nc1c(C(=O)Nc2ccccc2Cl)c2ccccn2c1C(=O)c1ccccc1 | –
CCN(CC)CCNC(=O)c1cn(CCOC)c(=O)c2c1c1ccccc1n2C | 10µM
COc1cccc(CN2C(=O)OC3(CCN(C(=O)CCc4cccnc4)CC3)C2(C)c2cccnc2)c1 (stereo not drawn) | –
COc1ccccc1Nc1nn2c(=O)c3ccc(C(=O)NC(C)c4ccccc4)cc3nc2s1 (stereo not drawn) | –
O=c1[nH]c(N2CCOCC2)nc2c1CCN(Cc1ccc(C(F)(F)F)cc1)CC2 | 1.3µM
CCN1CCN(C(=O)Cn2ncc3c4ccccc4n(Cc4c(C)cc(C)cc4C)c3c2=O)CC1 | 13µM
CN1[C@@H](CCC(=O)N2CCN(c3ccccc3)CC2)CNC(=O)[C@@H]2[C@H]1CCN2CC(C)(C)C | –
COc1ccc(CNC(=O)C2CCN(S(=O)(=O)c3cccc(-c4noc(C)n4)c3)CC2)cc1 | –
COc1cccc(NC(=O)CN(CCc2ccccc2)S(=O)(=O)c2ccc(Cl)cc2)c1 | –
O=C1Nc2ccccc2CC12CCN(Cc1ccsc1)CC2 | 11.2µM
CN1CCC(C(=O)N2CCC3(CC2)OC(=O)N(Cc2ccccc2F)C3(C)c2ccccc2)CC1 (stereo not drawn) | 5.62µM
CC(C)(C)c1cnc([C@@H]2COCCN2Cc2ccc(Cl)cc2)[nH]1 | 4µM
CCOc1ccc2c(n1)CCN(C(=O)c1cnccn1)C2 | –
CCn1cc(C(=O)N2CCN(c3ccc(F)cc3)CC2)c(=O)c2cc(S(=O)(=O)N(C)C3CCCCC3)ccc21 | –
